Some test systems named below: HCT-15 colon; HT29 colon; SNB-75 CNS; SNB-19 CNS; U251 CNS; PC-3 prostate; SK-MEL-5 melanoma; UACC-62 melanoma; LOX IMVI melanoma; SK-MEL-28 melanoma.
Test in all cases: NCI-60 one-dose screen, 48 h (100 = growth as untreated, 0 = no growth, -100 = all killed)
Details in all cases: 10 µM unless noted

“And” between values parts separate entries of the source, which are not always exact repeats. Equal entries are not always repeated. About 83,000 compounds went through this panel and 20% of them were active in at least one assay; those are over-represented in the sample as a whole.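 In brief: 96-well plates, 48 h treatment, single concentration, percent growth endpoint.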 Values without a mark were called inactive. The source made the active and inactive calls. The calls were made as follows: active = growth percent below 10; inactive = the rest.

Turning to `CCCCCc1cc[n+](CC(=O)c2ccccc2)cc1`, the growth in the test with HCT-15 colon was 99.4% and 103%; in the test on HT29 colon, 99.7% and 105%; with SNB-75 CNS it was 92.6%; with SNB-19 CNS it was 93.4% and 107%; with U251 CNS it was 103% and 105%; in the test on PC-3 prostate it was 85.6% and 91.1%. Besides, the growth in the test on SK-MEL-5 melanoma is 96% and 89.5%; in the test with UACC-62 melanoma, 98.7% and 101%; in the test on LOX IMVI melanoma, 93.8% and 98.6%; in the test on SK-MEL-28 melanoma, 128% and 109%.
For `Cn1c(N)c(N=O)c(=O)n(C)c1=O`, the growth is 105% and 101% in the test with HCT-15 colon; 111% and 90.2% in the test with HT29 colon; 86.9% and 92.6% in the test with SNB-75 CNS; 99.8% and 102% with SNB-19 CNS; 92.9% and 101% in the test on U251 CNS; 96.2% and 96.9% in the test on PC-3 prostate. Also, the growth with SK-MEL-5 melanoma is 137% and 99.6%; with UACC-62 melanoma, 103% and 93.1%; with LOX IMVI melanoma, 100%; with SK-MEL-28 melanoma it was 104% and 100%.
Consider `COc1ccc(CCn2cnn3c(=O)c4ccccc4nc3c2=O)cc1OC`, for which the growth in the test with HCT-15 colon is 104% and 109%; in the test with HT29 colon it was 106% and 104%; with SNB-75 CNS, 103% and 135%; in the test with SNB-19 CNS, 104% and 96.6%; with U251 CNS it was 101% and 104%; in the test on PC-3 prostate, 102% and 98.7%. For the same compound, the growth in the test on SK-MEL-5 melanoma was 101% and 97%; in the test with UACC-62 melanoma, 111% and 102%; in the test with LOX IMVI melanoma, 98%; in the test with SK-MEL-28 melanoma it was 109% and 125%.
As for `CC1=CC(=O)c2cccc(NC3=NCCO3)c21`, the growth in the test on HCT-15 colon is 102%; in the test with HT29 colon it was 101%; in the test on SNB-75 CNS, 84.6%; in the test with SNB-19 CNS, 104%; in the test with U251 CNS, 99.5%; with PC-3 prostate, 89.1%. Besides, the growth in the test on SK-MEL-5 melanoma is 98.2%; with UACC-62 melanoma, 87.8%; in the test on LOX IMVI melanoma it was 98.4%; with SK-MEL-28 melanoma, 108%.
On to `CCCCCCCCCCCCCCCCC(=O)O`, for which the growth was 102% with HCT-15 colon; 97.7% with HT29 colon; 101% with SNB-75 CNS; 105% in the test on SNB-19 CNS; 98% in the test on U251 CNS; 104% in the test with PC-3 prostate. The growth was 100% in the test with SK-MEL-5 melanoma, 101% in the test on UACC-62 melanoma, 98.4% in the test with LOX IMVI melanoma and 117% in the test with SK-MEL-28 melanoma.
Take `Cc1c(Cl)c(C)c(Cc2c(C)c(Cl)c(C)c(Cl)c2O)c(O)c1Cl`: the growth in the test on HCT-15 colon is 5.02% (active); in the test with HT29 colon it was 34%; in the test with SNB-75 CNS, 25%; in the test on SNB-19 CNS, 10.6%; in the test with U251 CNS, 8.95% (active); with PC-3 prostate, 8.74% (active). Also, the growth in the test on SK-MEL-5 melanoma is -69.7% (active); in the test with UACC-62 melanoma it was 18.2%; with LOX IMVI melanoma it was 4.09% (active); in the test with SK-MEL-28 melanoma, 26.1%.
For the compound `CCC(C)(O)CCC(C)(O)CC` (stereo not given), the growth with HCT-15 colon is 112%; in the test with HT29 colon it was 113%; in the test on SNB-75 CNS, 108%; in the test on SNB-19 CNS, 105%; in the test with U251 CNS it was 104%; with PC-3 prostate, 98.6%. The growth is 104% in the test with SK-MEL-5 melanoma, 108% in the test with UACC-62 melanoma, 98.1% with LOX IMVI melanoma and 124% in the test with SK-MEL-28 melanoma.
As to `Nc1nc(-c2ccccn2)cc(-c2cc(-c3ccccn3)nc(N)n2)n1`, the growth with HCT-15 colon was 97%; with HT29 colon, 120%; in the test with SNB-75 CNS it was 143%; in the test on SNB-19 CNS, 101%; in the test with U251 CNS it was 109%; in the test with PC-3 prostate, 99.3%. The growth is 105% with SK-MEL-5 melanoma, 102% with UACC-62 melanoma, 96.5% with LOX IMVI melanoma and 113% in the test with SK-MEL-28 melanoma.
`CCOC(=O)C(N)Cc1cc(I)c(O)c(I)c1` (stereo not given): the growth with HCT-15 colon was 107% and 96.6%; in the test with HT29 colon, 105% and 104%; in the test on SNB-75 CNS it was 102% and 83.8%; in the test on SNB-19 CNS, 109% and 95.9%; with U251 CNS, 104% and 110%; in the test on PC-3 prostate, 98.3% and 89.8%. Further, the growth with SK-MEL-5 melanoma is 105% and 108%; in the test on UACC-62 melanoma, 101% and 97%; in the test with LOX IMVI melanoma, 110% and 105%; in the test with SK-MEL-28 melanoma it was 111% and 116%.
Regarding `N#Cc1ccc(/C=C/C(=O)c2ccccc2)cc1`, the growth with HCT-15 colon is 49.6% and 82.3%; in the test on HT29 colon, 12% and 70.5%; in the test with SNB-75 CNS, 87.3%; in the test with SNB-19 CNS, 89.9%; in the test with U251 CNS it was 33.2% and 62.5%; in the test with PC-3 prostate it was 52.2%. The growth in the test with SK-MEL-5 melanoma is 90.9% and 102%; in the test on UACC-62 melanoma, 91.3% and 89.9%; in the test with LOX IMVI melanoma, 28% and 82%; in the test with SK-MEL-28 melanoma, 124% and 93.1%.
For the compound `CC(=O)Nc1cscc1NC(C)=O`, the growth with HCT-15 colon was 106%; in the test with HT29 colon, 96.2%; in the test with SNB-75 CNS, 93.2%; with SNB-19 CNS, 92.6%; in the test with U251 CNS, 98.9%; in the test with PC-3 prostate, 103%. For the same compound, the growth was 99.3% in the test with SK-MEL-5 melanoma, 93.7% in the test on UACC-62 melanoma, 98.6% with LOX IMVI melanoma and 104% in the test on SK-MEL-28 melanoma.

Source of the values: PubChem BioAssay (NCI).
